This note sets out measurements from PubChem BioAssay (EPA / NIEHS).

Assay [1] can be described thus: ATG_GRE_CIS: Attagene CIS-FACTORIAL HepG2 Assay for human Glucocorticoid Response Elements (GRE) (AID 2282947). The settings on record: HepG2 GRE cis-reporter, Attagene multiplex mRNA; AC50: actives raise or lower the signal unless noted; outcome: actives raise or lower the signal unless noted. A digest of the protocol: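 Following 24 h chemical exposure of transiently transfected HepG2 cells, total RNA was reverse-transcribed and reporter cDNA amplified, fluorescently labelled and sized by capillary electrophoresis. Signal gain or loss was fitted relative to DMSO vehicle.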

Assay [2] can be described thus: ATG_ISRE_CIS: Attagene CIS-FACTORIAL HepG2 Assay for human Interferon Regulatory Factor 1 (IRF1) binding to an Interferon-Stimulated Response Element (ISRE) (AID 2282948). The settings on record: HepG2 ISRE cis-reporter (Attagene), mRNA transcription readout; actives raise or lower the signal. A digest of the protocol:
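Quantitation relies on labelled RT-PCR fragments separated by capillary electrophoresis. Human HepG2 cells bearing cis-promoter reporter constructs were treated 24 h; DMSO served as baseline for bidirectional fitting.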

Assay [3] is described as follows: ATG_M_32_CIS: Attagene CIS-FACTORIAL HepG2 Assay for M32 Transcription Factor (Internal Marker) (AID 2282949).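 Also: background control marker of the multiplexed CIS panel rather than a real target.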 As to conditions: HepG2 Attagene cis-factorial M32 reporter, mRNA; actives raise or lower the signal. A digest of the protocol:
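Fluorescent capillary electrophoresis peaks of HpaI-digested, FAM-labelled RT-PCR reporter products give the signal. Source: transiently transfected human liver HepG2 cells, 24 h after chemical dosing; bidirectional fitting against DMSO.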

Assay [4] is described as follows: ATG_M_06_CIS: Attagene CIS-FACTORIAL HepG2 Assay for M06 Transcription Factor (Internal Marker) (AID 2282950). As to conditions: HepG2 Attagene CIS-FACTORIAL M06 internal marker reporter; actives raise or lower the signal. The method in brief:
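Serves as a background control readout. Transfected HepG2 exposed to compounds for 24 h, then reporter transcripts quantified by fluorescent RT-PCR and capillary electrophoresis. Both directions fitted against DMSO baseline.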

The target in assay [5] is Hypoxia-inducible factor 1-alpha (Homo sapiens) (UniProt Q16665). The assay is described as follows: ATG_HIF1a_CIS: Attagene CIS-FACTORIAL HepG2 Assay for human Hypoxia Inducible Factor 1 (HIF1A) (AID 2282951). The settings on record: HepG2 Attagene cis-factorial HIF1a reporter transcription; actives raise or lower the signal. A digest of the protocol:
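HepG2 cells transiently transfected with multiplexed cis-promoter reporter units; reporter mRNA read 24 h after dosing by RT-PCR, 6-FAM primer-extension labelling, HpaI digestion and capillary electrophoresis. Bidirectional fit versus DMSO baseline.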

The target in assay [6] is Hepatocyte nuclear factor 6 (Homo sapiens) (UniProt Q9UBC0). Nature of the assay: ATG_HNF6_CIS: Attagene CIS-FACTORIAL HepG2 Assay for human Hepatocyte Nuclear Factor 6 (HNF6) (AID 2282952). As to conditions: HepG2 Attagene cis-factorial HNF6 reporter transcription; actives raise or lower the signal. A digest of the protocol: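 Reporter mRNA induction or loss in HepG2 after 24 h exposure; transient cis-MRTU transfection; fragments quantified by capillary electrophoresis; bidirectional analysis, DMSO as negative control.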

Assay [7] addresses Heat shock factor protein 1 (Homo sapiens) (UniProt Q00613). The assay is described as follows: ATG_HSE_CIS: Attagene CIS-FACTORIAL HepG2 Assay for human Heat Shock Transcription Factor 1 (HSE) (AID 2282953). The settings on record: HepG2 HSE cis-reporter, Attagene RNA transcription; actives raise or lower the signal. A digest of the protocol:
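Endogenous transcription factor activity in transiently transfected HepG2, read as reporter mRNA by RT-PCR with fluorescent capillary electrophoresis after 24 h. Gain or loss of signal fitted versus DMSO baseline.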

The target of assay [8] is Paired box protein Pax-6 (Homo sapiens) (UniProt P26367). Nature of the assay: ATG_Pax6_CIS: Attagene CIS-FACTORIAL HepG2 Assay for human Paired Box 6 (PAX6) (AID 2282956). As to conditions: HepG2 CIS-FACTORIAL PAX6 reporter transcription, RNA readout; actives raise or lower the signal. A digest of the protocol:
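After twenty-four hours of chemical exposure, transfected HepG2 cells are harvested for RNA. Cis-promoter reporter transcripts are amplified, fluorescently labelled and sized by capillary electrophoresis, with gain and loss of signal scored against DMSO.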

Assay [9] can be described thus: ATG_PBREM_CIS: Attagene CIS-FACTORIAL HepG2 Assay for human Phenobarbital-responsive Enhancer Module (PBREM) (AID 2282955). As to conditions: HepG2 PBREM cis-reporter, Attagene multiplexed transcription; actives raise or lower the signal. A digest of the protocol: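 HepG2 cells transiently transfected with multiple cis-regulated reporter transcription units; endogenous factor activity at the PBREM element measured as reporter mRNA 24 h after dosing, via RT-PCR and capillary electrophoresis of fluorescent fragments; bidirectional fitting versus DMSO.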

A short description of assay [10]: ATG_MRE_CIS: Attagene CIS-FACTORIAL HepG2 Assay for human Metal Responsive Element (MRE) (AID 2282954). As to conditions: HepG2 MRE cis-reporter transcription, Attagene multiplex; actives raise or lower the signal. A digest of the protocol: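 Step one: transfect HepG2 with cis-regulated reporter units. Step two: dose 24 h. Step three: isolate RNA, RT-PCR, 6-FAM label, HpaI digest, capillary electrophoresis. Fit bidirectionally to DMSO.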

Several values for one entry are separate records, joined by “and”; a condition that tells them apart may be missing. Equal values may be shown once. The source holds several records for some structures; these can differ, active in one and inactive in another. Activity calls are given as the source filed them. The calls were made as follows: active = hit-call score of the fitted dose curve at least 0.9, where 1 is the maximum; inactive = score below 0.9.

Chain of Hepatocyte nuclear factor 6 (Homo sapiens) (Q9UBC0 whole entry, looked up, the tested form may be a part): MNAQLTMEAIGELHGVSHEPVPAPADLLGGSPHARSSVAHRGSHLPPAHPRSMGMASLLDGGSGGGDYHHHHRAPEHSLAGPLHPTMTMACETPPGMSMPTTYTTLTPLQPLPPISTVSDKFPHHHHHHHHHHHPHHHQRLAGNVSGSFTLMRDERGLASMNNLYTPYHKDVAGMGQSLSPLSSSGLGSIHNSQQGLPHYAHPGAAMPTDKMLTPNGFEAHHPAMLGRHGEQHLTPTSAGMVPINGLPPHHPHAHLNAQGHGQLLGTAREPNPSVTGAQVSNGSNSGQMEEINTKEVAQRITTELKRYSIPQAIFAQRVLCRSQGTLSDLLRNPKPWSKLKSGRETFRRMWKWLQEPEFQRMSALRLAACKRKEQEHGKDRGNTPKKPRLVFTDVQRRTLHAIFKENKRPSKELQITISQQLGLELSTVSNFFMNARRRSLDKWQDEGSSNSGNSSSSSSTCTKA
Chain of Hypoxia-inducible factor 1-alpha (Homo sapiens) (Q16665 whole entry, looked up): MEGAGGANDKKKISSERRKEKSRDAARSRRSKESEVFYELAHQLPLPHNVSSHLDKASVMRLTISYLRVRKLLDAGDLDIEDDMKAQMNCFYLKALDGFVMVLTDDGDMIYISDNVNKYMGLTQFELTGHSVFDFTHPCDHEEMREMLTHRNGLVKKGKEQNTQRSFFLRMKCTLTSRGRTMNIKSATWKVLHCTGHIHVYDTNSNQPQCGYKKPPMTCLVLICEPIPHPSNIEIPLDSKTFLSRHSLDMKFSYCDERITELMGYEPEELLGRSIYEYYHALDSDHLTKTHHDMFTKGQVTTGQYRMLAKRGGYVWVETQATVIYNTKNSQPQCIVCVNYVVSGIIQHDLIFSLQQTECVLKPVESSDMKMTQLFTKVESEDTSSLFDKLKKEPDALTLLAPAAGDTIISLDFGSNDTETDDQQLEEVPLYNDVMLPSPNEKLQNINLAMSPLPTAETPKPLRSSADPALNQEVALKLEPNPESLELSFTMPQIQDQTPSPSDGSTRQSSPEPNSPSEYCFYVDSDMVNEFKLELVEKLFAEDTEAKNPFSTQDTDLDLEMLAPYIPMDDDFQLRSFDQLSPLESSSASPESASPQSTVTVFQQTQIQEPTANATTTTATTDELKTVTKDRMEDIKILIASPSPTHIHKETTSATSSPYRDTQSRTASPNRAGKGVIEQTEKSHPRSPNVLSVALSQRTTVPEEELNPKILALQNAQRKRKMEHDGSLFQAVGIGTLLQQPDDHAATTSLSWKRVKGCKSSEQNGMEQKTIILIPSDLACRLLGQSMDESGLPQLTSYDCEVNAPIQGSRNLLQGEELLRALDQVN
Chain of Paired box protein Pax-6 (Homo sapiens) (P26367 whole entry, looked up): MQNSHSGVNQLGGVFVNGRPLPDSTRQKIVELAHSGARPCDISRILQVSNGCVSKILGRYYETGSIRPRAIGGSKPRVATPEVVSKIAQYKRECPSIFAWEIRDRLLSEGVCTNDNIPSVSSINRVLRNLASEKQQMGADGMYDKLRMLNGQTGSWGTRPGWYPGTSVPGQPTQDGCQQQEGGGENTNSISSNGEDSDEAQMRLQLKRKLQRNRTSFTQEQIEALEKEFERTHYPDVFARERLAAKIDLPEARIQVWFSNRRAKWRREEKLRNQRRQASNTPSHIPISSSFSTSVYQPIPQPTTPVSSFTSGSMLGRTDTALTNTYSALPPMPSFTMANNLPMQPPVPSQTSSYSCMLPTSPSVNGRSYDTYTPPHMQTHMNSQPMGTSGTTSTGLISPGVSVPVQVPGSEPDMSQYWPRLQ
Chain of Heat shock factor protein 1 (Homo sapiens) (Q00613 whole entry, looked up): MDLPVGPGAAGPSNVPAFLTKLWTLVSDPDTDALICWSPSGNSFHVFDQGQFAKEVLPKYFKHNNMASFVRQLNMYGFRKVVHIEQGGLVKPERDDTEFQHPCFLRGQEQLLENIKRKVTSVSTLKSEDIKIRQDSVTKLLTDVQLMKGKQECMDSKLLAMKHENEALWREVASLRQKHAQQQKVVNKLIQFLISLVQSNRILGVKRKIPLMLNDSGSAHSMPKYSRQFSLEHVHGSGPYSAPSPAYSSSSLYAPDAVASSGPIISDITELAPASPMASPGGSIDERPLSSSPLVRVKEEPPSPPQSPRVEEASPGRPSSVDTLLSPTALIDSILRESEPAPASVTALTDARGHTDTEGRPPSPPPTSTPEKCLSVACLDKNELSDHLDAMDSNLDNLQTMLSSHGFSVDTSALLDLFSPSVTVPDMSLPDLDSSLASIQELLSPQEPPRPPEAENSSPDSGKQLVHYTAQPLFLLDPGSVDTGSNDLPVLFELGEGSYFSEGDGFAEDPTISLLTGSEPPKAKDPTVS

Consider `CCCCC(CC)C(=O)OCCOCCOCCOCCOC(=O)C(CC)CCCC` (configuration not stated), for which the molecule was classed as inactive in assay [1], in assay [2], in assay [3], in assay [4], in assay [5] and in assay [6]. Moreover, the result in assay [7] and in [8] was inactive.

For the molecule `CCCCCCc1ccc(N)cc1`, the molecule was classed as inactive in assay [1], in assay [3], in [4], in assay [5], in assay [6] and in assay [7]. Moreover, the result in assay [9] and in assay [8] was inactive. Further, the AC50 (in general, the concentration at which the activity in the assay is half-maximal) in [2] is 26.9 µM (active).

With `c1cnc2c(c1)ccc1cccnc12`, the molecule was called inactive in assay [1], in [3], in assay [4], in [6], in assay [7] and in [10]. Also, in [8], the result was inactive. Besides, the AC50 is 7.67 µM (active) and 7.15 µM (active) in assay [2]; 144 µM (active) in assay [7].

Consider `COc1ccc(C#N)cc1`, for which the molecule was called inactive in assay [1], in assay [2], in assay [3], in assay [4], in [5] and in assay [6]. The call in assay [7] and in [9] was inactive.

In the case of `CCCCCCCCCCCCCC[n+]1ccccc1`, the call in [1], in [2], in assay [3], in assay [4], in [5] and in assay [6] was inactive. For the same molecule, the call in assay [7] and in [10] was inactive. The concentration at half-maximal activity (AC50) in [8] is 11.1 µM (active).

Consider `CCc1cccc(CC)c1NC(=O)C(=O)O`, for which the result in [1], in assay [2], in assay [3], in [4], in assay [5] and in assay [6] was inactive. In addition, the molecule was classed as inactive in assay [7], in assay [10] and in assay [8].

`CC1=CC(=O)c2ccccc2C1=O`: the result in assay [1], in assay [2], in assay [3], in assay [4], in assay [5] and in [6] was inactive. For the same molecule, the molecule was called inactive in [7], in assay [9] and in [8].

Consider `FC(F)(F)C1(F)C(F)(F)C(F)(F)C(F)(F)C(F)(C(F)(F)F)C1(F)F` (configuration not stated), for which the outcome in [1], in [2], in [3], in assay [4], in assay [6] and in assay [7] was inactive.

For the molecule `C[C@]12CC[C@@H]3c4ccc(O)cc4CC[C@H]3[C@@H]1CC[C@@H]2OC(=O)CCC1CCCC1`, the outcome in [1], in [2], in [4], in assay [5], in assay [7] and in assay [10] was inactive. Further, the molecule was classed as inactive in assay [8]. In addition, the figures for the AC50 in assay [3] and in assay [6] were 164 µM (active) and 125 µM (active), respectively.

As for `O=C1OC(=O)C(F)(F)C1(F)F`, the result in [1], in [2], in [3], in assay [4], in [5] and in assay [6] was inactive. Also, the call in assay [7], in [9] and in assay [8] was inactive.

For the molecule `O=C(F)C(F)(F)C(F)(F)C(F)(F)C(F)F`, the molecule was classed as inactive in assay [1], in assay [2], in assay [3], in [4], in [5] and in assay [6]. Further, the molecule was classed as inactive in assay [7] and in assay [9].

In the case of `O=C(OC(=O)C(F)(F)C(F)(F)F)C(F)(F)C(F)(F)F`, the molecule was called inactive in [1], in assay [2], in assay [3], in assay [4], in assay [5] and in assay [6]. Further, the molecule was classed as inactive in assay [7], in [10] and in [8].

In the case of `O=C1C=CC(=O)N1c1cccc(N2C(=O)C=CC2=O)c1`, the molecule was called inactive in assay [1], in assay [2], in assay [3], in assay [4], in assay [5] and in assay [6]. Besides, the outcome in [7], in assay [10] and in assay [8] was inactive.

As to `CC1=NN(c2ccccc2)C(=O)C1`, the molecule was called inactive in assay [1], in assay [2], in assay [3], in [4], in assay [6] and in [7]. In assay [10], the result was inactive.

Take `CCCCCCCCC(C)=O`: the call in assay [1], in assay [2], in assay [3], in assay [4], in assay [6] and in assay [7] was inactive. Also, the molecule was called inactive in [10] and in assay [9].

For the molecule `CCCCCCCCCC=CCC1CC(=O)OC1=O` (configuration not stated), the call in [1], in assay [2], in [3], in assay [4], in assay [5] and in [6] was inactive. The result in assay [7], in assay [9] and in [8] was inactive.

On to `COC1=CC(=O)C[C@@H](C)[C@]12Oc1c(Cl)c(OC)cc(OC)c1C2=O`, for which the result in [1], in assay [2], in assay [3], in assay [4], in assay [6] and in assay [7] was inactive. For the same molecule, the outcome in assay [9] was inactive. Also, the AC50 in assay [5] is 26.6 µM (active).

`COC(=O)C(F)(F)C(F)(F)C(F)(F)F`: the result in [1], in assay [2], in assay [3], in assay [4], in assay [6] and in [7] was inactive. Further, the result in [9] and in assay [8] was inactive.

Regarding `C=C(c1ccc(C(=O)O)cc1)c1cc2c(cc1C)C(C)(C)CCC2(C)C`, the AC50 is 16.8 µM (active) in [2]; 32.2 µM (active) in assay [3]; 16.2 µM (active) and 27.9 µM (active) in [7]; 13.8 µM (active) and 23 µM (active) in assay [10]; 14.9 µM (active) and 25.3 µM (active) in assay [8]. Also, the call in assay [2], in assay [3], in assay [4], in assay [5] and in [6] was inactive.

Regarding `C=CCOCC(CO)(CO)CO`, the molecule was called inactive in assay [2], in assay [3], in [4], in [5], in [6] and in [7]. In addition, the call in assay [10] and in assay [9] was inactive.

For the molecule `CN(CCO)S(=O)(=O)C(F)(F)C(F)(F)C(F)(F)C(F)(F)C(F)(F)C(F)(F)C(F)(F)C(F)(F)F`, the outcome in assay [1], in assay [2], in assay [3], in assay [4], in assay [6] and in [7] was inactive. For the same molecule, the call in assay [10] and in assay [8] was inactive.

As to `CCCCCCCCCCCCOC(=O)c1cc(O)c(O)c(O)c1`, the AC50 was 11.1 µM (active) in assay [2], 6.75 µM (active) in assay [5], 8.12 µM (active) in [7] and 18.5 µM (active) in assay [10]. In addition, the molecule was called inactive in [3], in assay [4] and in assay [6].

As to `O=C(Nc1cccc([N+](=O)[O-])c1)c1cc2ccccc2cc1O`, the call in assay [2], in assay [3], in assay [4], in assay [5], in assay [6] and in [7] was inactive. Besides, the result in [10] was inactive. Moreover, the AC50 in assay [9] was 3.64 µM (active).

Take `C=CC(=O)OCCC(F)(F)C(F)(F)C(F)(F)C(F)(F)C(F)(F)C(F)(F)C(F)(F)C(F)(F)F`: the call in assay [2], in assay [3], in [4], in assay [5], in assay [6] and in assay [7] was inactive. The molecule was called inactive in assay [10].

Consider `CCO[Si](C)(C)OCC`, for which the molecule was called inactive in [2], in assay [3], in assay [4], in [5], in [6] and in assay [7]. Besides, the molecule was called inactive in [10] and in assay [9].
